Bioassay records: PubChem BioAssay, University of Kansas High Throughput Screening Laboratory
The list is not random: actives were taken first. Their share in the collection is about 3.6%.
Pf apPOL inh: Pf-apPOL inhibitors, biochemical, fluorescence; Plasmodium falciparum apicoplast DNA polymerase (apPOL); Recombinant Pf-apPOL, molecular beacon fluorescence, 1.5 h; inhibition, % at 10 µM; hit rate 0.25% among 210,000; AID 1794808, 2022
mHTT-CaM PPI inh: mutant huntingtin-calmodulin interaction inhibitors – biochemical, AlphaScreen, primary screen; hit rate 3.6% among 190,000; AlphaScreen His-mHTT/GST-CaM binding, luminescence; P42858; inhibition, % at 15 µM;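 note: 0% = both proteins with DMSO and 100% = one protein alone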
Active calls of the source: *; / = not tested or not shown. Cut-off read from the data, not from the text of the source: active = inhibition above about 50%; inactive = the rest.

SMILES	Pf apPOL inh	mHTT-CaM PPI inh
CCC(=O)NCCc1csc(C2CCN(C(=O)Nc3ccc(F)cc3)CC2)n1	-6	5
COc1ccc(-c2nnc(NC(=O)c3ccc(S(=O)(=O)N(C)C)cc3)o2)cc1	-1	30
COc1ccc(Cl)cc1C(=O)Nc1ccc(-c2nc3ccccc3[nH]2)cc1	4	90*
CC(C)c1ccc(C(=O)N2CCCC2COc2ccc(C(=O)N3CCOCC3)cc2)cc1 (centres undefined)	52*	10
O=C(Nc1nccn(-c2ccc(F)c(F)c2)c1=O)c1ccccc1	1	1
CC(C)c1ccc(/C=C2\Sc3ccccc3C2=O)cc1[N+](=O)[O-]	-2	40
CS(=O)(=O)N1CCN(C(=O)c2cc(-c3ccco3)[nH]n2)CC1	0	-9
O=C(c1ccc(F)c(F)c1)N1CCC(CCOc2ccccc2F)CC1	0	-32
O=C(CCS(=O)(=O)c1ccccc1)NCC1CCN(C2CCCC2)CC1	-7	-13
CC(=O)c1ccc(NS(=O)(=O)c2ccc3[nH]c4c(c3c2)CCCCC4)cc1	-1	70*
Nc1ncnc(Nc2ccc3c(c2)OCCO3)c1[N+](=O)[O-]	-3	2
CC1CCCN(S(=O)(=O)c2ccc3[nH]c4c(c3c2)CCCC4)C1 (centres undefined)	0	63*
COc1ccc2c(C)c(Cc3ccccc3)c(=O)oc2c1C	-2	-6
O=C1[C@H](Cc2ccccc2)NC/C=C\C[C@H](c2ccco2)N1Cc1ccccc1	1	51*
COc1ccccc1C1CC(c2ccc(Cl)cc2Cl)Nc2nc(N)nn21 (centres undefined)	-3	57*
Nc1c(C(=O)Nc2nccs2)sc2nc3c(cc12)CCC3	-9	26
CC(C)c1ccc(CNC(=O)CN2CCc3ccccc3C2C(=O)N2CCCC2)cc1 (centres undefined)	3	5
NC(=O)c1cc(-c2ccccc2)sc1NC(=O)c1ccc(F)c(F)c1	1	-68
Cc1nnc(-c2ccccc2)n1-c1ccc([N+](=O)[O-])cc1	-2	8
COc1cc(/C=C2\SC(=O)N(Cc3ccc(F)cc3)C2=O)c(Br)cc1O	0	75*
COC(=O)c1ccc(NS(=O)(=O)c2ccc3[nH]c4c(c3c2)CCCC4)cc1	1	38
COc1ccc(C(NC(=O)c2ccccc2)NC(=O)c2ccccc2)c(OC)c1	1	17
Cc1ccc2nc(/C(C#N)=C/c3cc([N+](=O)[O-])ccc3O)[nH]c2c1	-4	4
Cc1ccc(C=C2C(=O)OC(C)(C(C)(C)C)OC2=O)cc1 (centres undefined)	-11	17
COc1ccc(C2CC(C3C(=O)c4ccccc4C3=O)=NN2)cc1 (centres undefined)	-1	100*
SMILES	Pf apPOL inh	mHTT-CaM PPI inh
O=C(NCCN1CCC(Cc2ccccc2)CC1)C1CC(=O)N(CCc2ccccc2)C1 (centres undefined)	-5	-2
Cc1ccc(/C=C2/N=C(c3c(-c4ccccc4)noc3C)OC2=O)cc1	3	-2
O=C1CSC(c2ccc(OC(F)F)cc2)N1c1cc(Cl)ccc1O (centres undefined)	-3	9
O=C1CN(C(=O)C2CC2)C(c2ccccc2)c2cc(Br)ccc2N1 (centres undefined)	-4	10
CCOc1ccc(C2C(=O)N(C3CCCCC3)CC(=O)N2Cc2cccs2)cc1OC (centres undefined)	-5	3
CC(=O)c1cccc(NC(=O)c2cc3c(n2C)CCN(Cc2cccc(F)c2)C3)c1	-2	60*
CCCC1CCc2c(sc(NC(=O)c3cccnc3)c2C(N)=O)C1 (centres undefined)	5	7
O=C1C=C2c3ccccc3CC3(CCCC3)N2C1=O	0	84*
Cn1c(C2CCN(S(=O)(=O)c3cccc(C(F)(F)F)c3)C2)nc2cccnc21 (centres undefined)	0	-8
O=C(O)c1n[nH]nc1C(=O)O	/	63*
CNS(=O)(=O)c1ccc(C)c(N(C)S(=O)(=O)c2ccc(C)cc2)c1C	-8	-3
COc1cccc(C=C2Oc3c(ccc4c3CN(Cc3ccncc3)CO4)C2=O)c1	-30	39
O=C1CC2(CCN(C(=O)CSCc3ccccc3)CC2)Oc2ccccc21	12	-6
CCOc1ccc(C(=O)Nc2ccc(C)cc2C)cc1	-2	-8
Cc1ccc(Oc2nccnc2N2CCC(C(=O)NCc3ccc4c(c3)OCO4)CC2)cc1	-3	0
O=C1NC(/C=C/c2ccccc2)Nc2sc3c(c21)CCCC3 (centres undefined)	-5	66*
O=C(c1ccnc(-c2cccs2)c1)N1CCN(c2ccccc2F)CC1	4	2
COc1ccc(-c2cc3ccc(OC(=O)c4cc(OC)c(OC)c(OC)c4)cc3oc2=O)cc1	-10	-4
S=C(Nc1cccc(Cl)c1)O[C@H]1CCC12CCC(c1ccccc1)CC2 (some centres undefined)	-3	-33
